Results from PubChem BioAssay (Tox21).
Values without a mark were called inactive. Inconclusive results are not listed. A call without a number means that no potency is given here. Activity calls are given as the source filed them. Unless noted, the call rests on the fitted dose curve; in most records, active means well fitted curve in the direction sought with a large enough effect in the repeat runs; inconclusive means weak or mixed curves; inactive means no such curve, though single readings can be large; an effect the other way counts as inactive or inconclusive.

Legend:
[1] = qHTS assay to identify small molecule agonists of the hypoxia (HIF-1) signaling pathway (AID 1224846; active means well fitted activation curve with a large enough effect in the signal ratio in the repeat runs, not every such curve was filed as active; the % refers to the signal ratio)
How it was run: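 Cell line: CellSensor HRE-bla ME-180; 2,000 cells/well; 0.5% dialyzed FBS; 5 h preincubation; DMSO compound pin transfer; 17 h, 37C, 5% CO2; CCF4-AM added; bla FRET signal scored for activation.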

[2] = qHTS assay to identify small molecule agonists of H2AX - cell viability counter screen (AID 1224847; calls by dose curve; further: top concentration of the series differs between compounds; nearly all actives have a fitted effect of over 30% in size)
How it was run: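 Quantitative HTS viability measurement: CHO-K1 wild-type cells in serum (10% FBS) medium, short 3 hr drug exposure at 37C with 0.76% DMSO, CellTiter-Glo luminescent detection.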

[3] = qHTS RealTime-Glo MT Cell Viability Assay in HepG2 cells - 24 hour (AID 1224867); further: nearly all actives have a fitted effect of over 50% in size
How it was run: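 HepG2 suspension premixed with RealTime-Glo reagents is plated at 600 cells per well and left 5 h at 37 C/5% CO2. Compounds in DMSO then go in, and bioluminescence reflecting viable cell number is recorded over 40 h.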

[4] = A CellTox Green Cytotoxicity Assay to monitor cytotoxicity in HEK293 cells - 0 hour (AID 1224869); further: nearly all actives have a fitted effect of over 50% in size
How it was run: (§1)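 Nonlytic real-time cytotoxicity: HEK293 + CellTox Green reagent plated, 5 h preincubation, pintool compound addition (23 nL in DMSO), 37 C for 40 h, fluorescence measured at successive time points.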

[5] = qHTS RealTime-Glo MT Cell Viability Assay in HepG2 cells - 40 hour (AID 1224870); further: nearly all actives have a fitted effect of over 50% in size
How it was run: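 HepG2 cells (600/well) mixed with RealTime-Glo MT reagent, settled 5 h at 37 C/5% CO2 before compound addition. Nonlytic NanoLuc luminescence from viable-cell prosubstrate reduction read repeatedly during 40 h treatment at 37 C.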

[6] = A CellTox Green Cytotoxicity Assay to monitor cytotoxicity in HEK293 cells - 40 hour (AID 1224871); further: nearly all actives have a fitted effect of over 45% in size; further: potency means the concentration at half of the fitted maximal effect
How it was run: as §1

[7] = qHTS RealTime-Glo MT Cell Viability Assay in HEK293 cells - 32 hour (AID 1224868); further: nearly all actives have a fitted effect of over 50% in size; further: potency means the concentration at half of the fitted maximal effect
How it was run: (§2)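 Reads taken at 0, 8, 16, 24, 32 and 40 h from the same wells. HEK293 cells (600/well) carried RealTime-Glo reagents from seeding, with compound added after a 5 h settle at 37 C.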

[8] = qHTS RealTime-Glo MT Cell Viability Assay in HEK293 cells - 16 hour (AID 1224872); further: nearly all actives have a fitted effect of over 50% in size; further: potency means the concentration at half of the fitted maximal effect
How it was run: as §2

[9] = qHTS assay to identify small molecule antagonists of the estrogen related receptor (ERR) signaling pathway from Tox21 library (AID 1224848); further: nearly all actives have a fitted effect of over 50% in size
How it was run: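 Luminescent reporter read-out (ONE-Glo) from NTP's ERR cell line after 18 h treatment at 37 C with DMSO-dissolved Tox21 compounds; cells pre-plated 6 h beforehand at 2,000 per well.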

[10] = qHTS assay to identify small molecule agonists of the estrogen related receptor (ERR) signaling pathway from Tox21 library (AID 1224849; calls by dose curve; further: nearly all actives have a fitted effect of over 15% in size); details: ERR reporter cell line, ONE-Glo luciferase, 18 h; at 92.4 µM (top of the series) unless noted
How it was run: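 ERR cells, 6 h pre-incubation 37 C/5% CO2; cpd in DMSO pinned; 18 h 37 C; ONE-Glo added, 30 min RT; luminescence read. Agonist mode, qHTS.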

O=Cc1ccc(Cl)c(Cl)c1
outcome [1]: inactive | Potency [2]: inactive | outcome [3]: inactive | outcome [4]: inactive | outcome [5]: inactive | Potency [6]: inactive

NS(=O)(=O)c1cc2c(cc1Cl)CN(C1CCCCC1)C2=O
outcome [1]: inactive | Potency [2]: inactive | outcome [3]: inactive | Potency [7]: 9.52 µM (active) | outcome [5]: inactive | Potency [6]: inactive | Potency [8]: 10.7 µM (active)

NNc1nnc(NN)c2ccccc12
outcome [1]: inactive | Potency [2]: inactive | Potency [7]: inactive | outcome [4]: inactive | outcome [5]: inactive | Potency [6]: inactive | Potency [8]: inactive

CCN(C)C(=O)Oc1cccc([C@H](C)N(C)C)c1
outcome [1]: inactive | Potency [2]: inactive | outcome [3]: inactive | outcome [4]: inactive | outcome [5]: inactive | Potency [8]: inactive

CCOCCOCCOCC
outcome [1]: inactive | outcome [3]: inactive | Potency [7]: inactive | outcome [5]: inactive | Potency [6]: inactive | Potency [8]: inactive

Oc1ccccc1-c1nnco1
outcome [1]: inactive | Potency [2]: inactive | outcome [3]: inactive | outcome [4]: inactive | outcome [5]: inactive | Potency [6]: inactive | Potency [8]: inactive

C=CC(OCC)OCC
outcome [1]: inactive | Potency [2]: inactive | outcome [3]: inactive | outcome [4]: inactive | outcome [5]: inactive | Potency [6]: inactive | Potency [8]: inactive

CC(C)N(c1ccccc1)C(C)C
outcome [1]: inactive | Potency [2]: inactive | Potency [7]: inactive | outcome [4]: inactive | outcome [5]: inactive | Potency [6]: inactive | Potency [8]: inactive

OCCN(CCO)c1cccc(Cl)c1
outcome [1]: inactive | Potency [2]: inactive | Potency [7]: inactive | outcome [4]: inactive | outcome [5]: inactive | Potency [6]: inactive | Potency [8]: inactive

CC(C)C[C@H](NC(=O)CNC(=O)[C@H](Cc1ccc(O)cc1)NC(=O)[C@H](CO)NC(=O)[C@H](Cc1c[nH]c2ccccc12)NC(=O)[C@H](Cc1cnc[nH]1)NC(=O)[C@@H]1CCC(=O)N1)C(=O)N[C@@H](CCCN=C(N)N)C(=O)N1CCC[C@H]1C(=O)NCC(N)=O (stereo in doubt)
outcome [1]: inactive | Potency [2]: inactive | outcome [3]: inactive | outcome [5]: inactive | Potency [8]: inactive

CC[C@H](C)C(=O)O[C@H]1C[C@H](O)C=C2C=C[C@H](C)[C@H](CC[C@@H](O)C[C@@H](O)CC(=O)O)[C@H]21
outcome [1]: inactive | Potency [2]: inactive | outcome [3]: inactive | outcome [4]: inactive | outcome [5]: inactive | Potency [6]: inactive | Potency [8]: inactive

CNS(=O)(=O)CCc1ccc2[nH]cc(C3CCN(C)CC3)c2c1
outcome [1]: inactive | Potency [2]: inactive | outcome [3]: inactive | outcome [5]: inactive | Potency [6]: inactive | Potency [8]: inactive

O=C(OCC(COC(=O)c1cccnc1)(COC(=O)c1cccnc1)COC(=O)c1cccnc1)c1cccnc1
outcome [1]: inactive | Potency [2]: inactive | outcome [3]: inactive | outcome [5]: inactive | Potency [8]: inactive

CCOC(=O)/C=C/c1ccccc1
outcome [1]: inactive | Potency [2]: inactive | Potency [7]: inactive | outcome [4]: inactive | outcome [5]: inactive | Potency [6]: inactive | Potency [8]: inactive

CC1(C)S[C@@H]2[C@H](N=CN3CCCCCC3)C(=O)N2[C@H]1C(=O)O
outcome [1]: inactive | Potency [2]: inactive | outcome [3]: inactive | outcome [4]: inactive | outcome [5]: inactive | Potency [6]: inactive | Potency [8]: inactive

C=C(C)C1CCC(C)(O)CC1 (centres undefined)
outcome [1]: inactive | Potency [2]: inactive | Potency [7]: inactive | outcome [4]: inactive | outcome [5]: inactive | Potency [6]: inactive | Potency [8]: inactive

CC(C)OC(=O)CCCCC(=O)OC(C)C
outcome [1]: inactive | Potency [2]: inactive | outcome [3]: inactive | outcome [5]: inactive | Potency [6]: inactive | Potency [8]: inactive

COCCOC(=O)C1=C(C)NC(C)=C(C(=O)OC(C)C)C1c1cccc([N+](=O)[O-])c1 (centres undefined)
outcome [1]: inactive | Potency [2]: inactive | outcome [4]: inactive | Potency [6]: inactive

O=C1c2ccccc2C(=O)c2cc(S(=O)(=O)O)ccc21
outcome [1]: inactive | Potency [2]: inactive | outcome [3]: inactive | outcome [5]: inactive | Potency [6]: inactive

CCOCCOC(=O)/C=C/c1ccc(OC)cc1
outcome [1]: inactive | Potency [2]: inactive | Potency [7]: inactive | outcome [4]: inactive | outcome [5]: inactive | Potency [6]: inactive | Potency [8]: inactive

C=C(C)C(=O)OCCN(CC)CC
outcome [1]: inactive | Potency [2]: inactive | outcome [3]: inactive | outcome [4]: inactive | outcome [5]: inactive | Potency [6]: inactive | Potency [8]: inactive

CCCCCOC(=O)CCC
outcome [1]: inactive | Potency [9]: inactive | activity change, positive = activation [10]: 10.4% | outcome [3]: inactive | Potency [7]: inactive | outcome [4]: inactive | outcome [5]: inactive | Potency [6]: inactive | Potency [8]: inactive

COc1cc2c(cc1OC)[C@@H]1CC(=O)[C@@H](CC(C)C)CN1CC2
outcome [1]: inactive | Potency [2]: inactive | outcome [3]: inactive | outcome [4]: inactive | outcome [5]: inactive | Potency [8]: inactive

CC(C)(C)c1nnc(NS(=O)(=O)c2ccc(N)cc2)s1
outcome [1]: inactive | Potency [2]: inactive | outcome [3]: inactive | outcome [4]: inactive | outcome [5]: inactive | Potency [6]: inactive | Potency [8]: inactive

Cc1cccc2nccnc12
outcome [1]: inactive | outcome [3]: inactive | Potency [7]: inactive | outcome [4]: inactive | outcome [5]: inactive | Potency [6]: 24.5 µM (active) | Potency [8]: inactive

COCCc1ccc(OCC2CO2)cc1 (centres undefined)
outcome [1]: inactive | Potency [2]: inactive | Potency [7]: inactive | outcome [4]: inactive | outcome [5]: inactive | Potency [6]: inactive | Potency [8]: inactive

Cc1ccccc1C(=O)Nc1ccc(C(=O)N2CCCC(N(C)C)c3ccccc32)cc1 (centres undefined)
outcome [1]: inactive | Potency [2]: inactive | outcome [3]: inactive | outcome [4]: inactive | outcome [5]: inactive | Potency [8]: inactive

CC(S)C(=O)NCC(=O)O (centres undefined)
outcome [1]: inactive | Potency [2]: inactive | Potency [7]: inactive | outcome [5]: inactive | Potency [8]: inactive

CCCCCCCCSCC
outcome [1]: inactive | Potency [9]: inactive | activity change, positive = activation [10]: 4.95% | outcome [3]: inactive | Potency [7]: inactive | outcome [4]: inactive | outcome [5]: inactive | Potency [6]: inactive | Potency [8]: inactive
